{"source": "PubChem BioAssay AID504466", "about": "(National Center for Advancing Translational Sciences (NCATS), 2011)", "note": "About 4,200 (1.3%) of roughly 330,000 compounds were called active. About 6% were inconclusive and are not listed. Shown is part of a subset that was picked to be rich in actives. A number with no mark means an inactive call. Calls come from the whole dose curve; as a rule, active = well fitted activation curve with a large enough effect; inconclusive = small, poorly fitted or top-dose-only effect; inactive = no such curve, though single readings can be large or run the other way. Potency is the fitted concentration of half-maximal effect.", "data": [{"assay": "qHTS screen for small molecules that induce genotoxicity in human embryonic kidney (HEK293T) cells expressing luciferase-tagged ELG1; note: nearly all actives have a fitted effect of over 60% in size; for activity change, positive = activation: % of control where 0% means no effect", "conditions": "HEK293T ELG1-luciferase reporter, luminescence, 16 h; series mostly up to 46 µM; activity change, positive = activation: at the top concentration", "how_it_was_run": "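DMSO vehicle served as control against compound-treated ELG1-luciferase HEK293T cells; exposure lasted 16 hr at 37 °C and 5% CO2, followed by ONE-Glo luminescence detection after 30 min.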", "units": {"activity change, positive = activation": "%"}, "values": [{"smiles": "O=C(Nc1cc(S(=O)(=O)N2CCOCC2)ccc1N1CCOCC1)c1c(F)cccc1Cl", "activity change, positive = activation": -0.0492}, {"smiles": "C/C(=N\\NC(=O)Cc1ccc(Br)cc1)c1cccnc1", "activity change, positive = activation": 10.7}, {"smiles": "CCCOC(=O)C1=C(C)NC2=C(C(=O)C(C(=O)OC)C(C)C2)C1c1ccc(N(C)C)cc1", "note": "(stereo not drawn)", "activity change, positive = activation": 0.467}, {"smiles": "COc1ccc(CNC(=O)CNC(=O)c2sc3ccccc3c2Cl)cc1OC", "activity change, positive = activation": -0.263}, {"smiles": "CN(Cc1cccnc1)C(=O)c1cc(COc2ccc3ncccc3c2)on1", "activity change, positive = activation": -6.34}, {"smiles": "COc1ccc(OCC(=O)NNC(=O)C2CCC2)cc1", "activity change, positive = activation": 0.166}, {"smiles": "Cc1ccc(-c2nc(-c3ccncc3)no2)c(C)c1", "Potency": "20.6 µM (active)"}, {"smiles": "Clc1ccc(-n2nnnc2-c2cnc(-c3ccccn3)nc2-c2cccs2)cc1", "activity change, positive = activation": -5.46}, {"smiles": "O=C(CN1C(=O)NC(Cc2c[nH]c3ccccc23)C1=O)Nc1ccccc1C(F)(F)F", "note": "(stereo not drawn)", "activity change, positive = activation": 1.08}, {"smiles": "O=C(c1cc(-c2ccc(O)cc2)on1)N1CCCc2ccccc21", "activity change, positive = activation": 12.3}, {"smiles": "CCCCCCCCC(=O)NCCOc1ccccc1", "activity change, positive = activation": 0.026}, {"smiles": "CCOc1cccc(C(=O)Nc2nnc(-c3cccs3)s2)c1", "Potency": "1.16 µM (active)"}, {"smiles": "Cc1ccc(C(=O)OCc2nc(N)nc(Nc3ccccc3C)n2)cc1", "activity change, positive = activation": 1.15}, {"smiles": "CCN(CC(=O)NC(C)C)C(=O)c1cc(S(=O)(=O)N2CCCCC2)ccc1N1CCCCC1", "activity change, positive = activation": 2.3}, {"smiles": "COc1cccc(Nc2nc(N)c([N+](=O)[O-])c(NCc3ccco3)n2)c1", "activity change, positive = activation": -1.09}, {"smiles": "CCn1nc(C(=O)NNS(=O)(=O)c2cc(/C=C/C(=O)O)cc(OC)c2OC)c2ccccc2c1=O", "activity change, positive = activation": -1.69}, {"smiles": "COC(=O)c1c(NC(C)=O)sc(C(=O)Nc2ccccc2OC)c1C", "activity change, positive = activation": 0.157}, {"smiles": "COc1ccccc1N1CCN(C(=O)CSc2ncnc3c2cnn3-c2ccc(C)c(C)c2)CC1", "activity change, positive = activation": 0.292}, {"smiles": "CC(CNC(=O)Cn1cnc2c(OCc3ccccc3)ncnc21)c1ccccc1", "note": "(stereo not drawn)", "activity change, positive = activation": 1.33}, {"smiles": "COc1ccc(-c2n[nH]c(C)c2-c2ccccc2OC)c(O)c1", "activity change, positive = activation": -8.55}, {"smiles": "COc1ccccc1OCC(=O)OCc1cc(-c2ccco2)on1", "activity change, positive = activation": -0.824}, {"smiles": "O=C(O)c1ccccc1-c1ccccc1C(=O)Nc1cccc2ccccc12", "activity change, positive = activation": -0.978}, {"smiles": "CN(C(=O)COC(=O)Cc1ccccc1[N+](=O)[O-])C1CCS(=O)(=O)C1", "note": "(stereo not drawn)", "activity change, positive = activation": 1.71}, {"smiles": "O=C(COC(=O)COc1cccc(F)c1)NCC1CCCCC1", "activity change, positive = activation": 13.6}, {"smiles": "CN1C(=O)c2cccc3c(N)ccc(c23)C1=O", "activity change, positive = activation": 0.137}, {"smiles": "Cc1cccc(S(=O)(=O)CC(=O)Nc2nc(-c3ccccc3)cs2)c1", "activity change, positive = activation": -2.42}, {"smiles": "Cc1occc1C(=O)Nc1cccc(S(=O)(=O)N2CCOCC2)c1", "activity change, positive = activation": 1.05}, {"smiles": "CSc1ncccc1C(=O)Nc1ccc2c(c1)OCO2", "activity change, positive = activation": 5.57}, {"smiles": "CC1(C)C[C@H]2C3=CCC4[C@@]5(C)CC[C@H](O)[C@](C)(CO)C5CC[C@@]4(C)[C@]3(C)C[C@@H](O)[C@@]2(CO)[C@@H](O)[C@@H]1O", "note": "(stereo partly drawn)", "activity change, positive = activation": 1.48}, {"smiles": "Cc1cc(=O)n2[nH]c(-c3sccc3-n3c(C)ccc3C)cc2n1", "activity change, positive = activation": -4.68}, {"smiles": "COc1ccc(-c2csc3nc(-c4ccccc4F)oc(=O)c23)cc1OC", "activity change, positive = activation": 12.1}, {"smiles": "CCOC(=O)CSc1nnc(-c2ccc([N+](=O)[O-])cc2)o1", "activity change, positive = activation": -0.612}, {"smiles": "CCOC(=O)c1oc2ccccc2c1NC(=O)c1cccs1", "activity change, positive = activation": -1.95}, {"smiles": "COc1ccc(CN2C(CC(=O)Nc3cccnc3)c3ccc(C(F)(F)F)cc3S2(=O)=O)cc1", "note": "(stereo not drawn)", "activity change, positive = activation": -0.505}, {"smiles": "Cc1ccc(S(=O)(=O)Nc2ccc(F)c(S(=O)(=O)N3CCOCC3)c2)cc1", "activity change, positive = activation": -2.13}, {"smiles": "CCOc1ccccc1/C=N/Nc1nc2ccccc2o1", "activity change, positive = activation": 7.08}, {"smiles": "O=C1c2ccccc2C(=O)N1CCOc1ccc(F)cc1", "Potency": "20.6 µM (active)"}, {"smiles": "CC(=O)c1ccc(NC(=O)CSc2nc3ccccc3c(=O)n2CCCN2CCOCC2)cc1", "activity change, positive = activation": 15.5}, {"smiles": "Brc1ccccc1/C=N/Nc1nc2ccccc2o1", "Potency": "11.6 µM (active)"}, {"smiles": "CNc1nc(Nc2ccc(C)c(Cl)c2)nc(N)c1[N+](=O)[O-]", "Potency": "10.3 µM (active)"}, {"smiles": "O=C(NC1CCCC1)c1cc(-c2ccccc2)on1", "Potency": "9.2 µM (active)"}, {"smiles": "Cc1cccc(C)c1OCCN1CCOCC1", "activity change, positive = activation": 1.65}, {"smiles": "C=CC[C@@H](Cc1ccc(F)cc1)C(=O)OC[C@H]1CCCN1C(=O)[C@H](CC=C)CC(=O)N(CCO)Cc1ccccc1", "activity change, positive = activation": -5.84}, {"smiles": "O=S(=O)(Nc1ncnc2sccc12)c1cccc(F)c1", "activity change, positive = activation": -0.435}, {"smiles": "CC1CCN(c2oc(-c3ccccc3F)nc2C#N)CC1", "Potency": "16.4 µM (active)"}, {"smiles": "C/C(=N\\O)C1(C)N(O)C(C)(C)C(c2ccc(Br)cc2)=[N+]1[O-]", "note": "(stereo not drawn)", "activity change, positive = activation": 0.163}, {"smiles": "COC(=O)C1CCN(C(=O)COC(=O)c2cc(S(=O)(=O)N3CCOCC3)ccc2C)CC1", "activity change, positive = activation": -1.29}, {"smiles": "O=C(NCCOc1ccccc1)c1ccccc1", "Potency": "1.64 µM (active)"}, {"smiles": "CCN([C@H](CO)C(C)C)S(=O)(=O)c1ccccc1Br", "activity change, positive = activation": 2.85}, {"smiles": "N#CC(=C1SC=CS1)c1nc(-c2ccccc2)cs1", "Potency": "5.8 µM (active)"}, {"smiles": "Cc1ccc(NS(=O)(=O)c2ccc(C(C)C)cc2)cc1S(=O)(=O)N1CCOCC1", "activity change, positive = activation": -5.95}, {"smiles": "COc1ccc(-c2noc(CN(C)S(=O)(=O)c3ccc(C)cc3)n2)cc1", "activity change, positive = activation": 13.2}, {"smiles": "c1csc(-c2cn3c(n2)SCC3)c1", "activity change, positive = activation": 3.5}, {"smiles": "COc1ccc(/C=N/Nc2nc3ccccc3o2)cc1OC", "Potency": "2.59 µM (active)"}, {"smiles": "CC(C)NC(=O)Nc1cccc2c1O[C@@H](CN(C)S(=O)(=O)c1ccc(F)cc1)[C@@H](C)CN([C@H](C)CO)C2=O", "activity change, positive = activation": 8.21}, {"smiles": "CSc1ncccc1C(=O)Nc1cccc(S(=O)(=O)N2CCOCC2)c1", "activity change, positive = activation": 0.493}, {"smiles": "Cc1cc(=O)oc2cc(NC(=O)C(C)Oc3ccccc3)ccc12", "note": "(stereo not drawn)", "activity change, positive = activation": 4.31}, {"smiles": "CCc1c(C)nc2cc(C)[nH]n2c1=O", "activity change, positive = activation": -2.38}, {"smiles": "COc1ccc2nc(NC(=O)NC3CCCCC3)sc2c1", "activity change, positive = activation": 21}, {"smiles": "Cn1c(=O)n(C)c2cc(C(=O)Nc3ccc4c(c3)OCO4)ccc21", "Potency": "8.2 µM (active)"}, {"smiles": "O=C(c1ccc(N2CCOCC2)c([N+](=O)[O-])c1)N1CCN(c2ccccc2F)CC1", "activity change, positive = activation": -9.33}, {"smiles": "CCOc1ccc(NC(=O)c2ccc(NC(=O)COC(=O)c3ccc(NC(=O)CC#N)cc3)cc2)cc1", "Potency": "5.17 µM (active)"}, {"smiles": "O=C(CCNC(=O)c1ccc(Br)cc1)NCCCc1ccccc1", "activity change, positive = activation": 2.41}, {"smiles": "Nc1ccc(-c2nnc(-c3ccccc3)o2)cc1", "Potency": "16.4 µM (active)"}, {"smiles": "CC(=O)C1(C)N(O)C(C)(C)C(c2cccs2)=[N+]1[O-]", "note": "(stereo not drawn)", "Potency": "0.082 µM (active)"}, {"smiles": "COC(=O)[C@]1(Cc2ccccc2)N[C@H](CN(C)S(=O)(=O)c2ccc(OC(F)(F)F)cc2)[C@@H]2C(=O)N(C)C(=O)[C@@H]21", "activity change, positive = activation": -2.77}, {"smiles": "O=C(CSc1ncn[nH]1)Nc1ccc(Br)cc1Br", "activity change, positive = activation": 1.9}, {"smiles": "CS(=O)(=O)N1CCN(c2cccc(Cl)n2)CC1", "activity change, positive = activation": 0.407}]}]}
